Compound activity as filed in PubChem.
Hits are enriched below; roughly 6.3% of the tested compounds scored in any of these assays.
Mdm2-MdmX inh: inhibitors of human Mdm2/MdmX interaction. O15151+Q00987. SaOS-2 split-luciferase Mdm2/MdmX complementation, luminescence. inhibition, % at 8 µM. hit rate 3% among 330,000;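 active = inhibition of at least 50% at 8 µM in the primary screen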
TIM10 inh: TIM10 yeast growth inhibition | S. cerevisiae TIM10 strain growth, BacTiter-Glo luminescence, 24 h | inhibition, % at 10 µM | hit rate 1.4% among 330,000;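 active = inhibition of 40% or more at the single tested concentration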;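 note: wild-type TIM10 isogenic control strain grown at permissive 25 °C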
tim23-1 inh: inhibits growth of tim23-1 mutant yeast. hit rate 1.3% among 330,000. S. cerevisiae tim23-1 growth, BacTiter-Glo luminescence, 24 h. inhibition, % at 20 µM;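 active = growth inhibition of the mutant yeast at or above 50%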;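 note: temperature-sensitive mutant grown at 25 °C; plate controls were DMSO-treated mutant yeast for no effect and medium wells lacking yeast for full effect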
MPTP inh: blocks calcium-induced mitochondrial swelling | AID 602449 | isolated mouse mitochondria, Ca2+ swelling absorbance, 30 min | inhibition, % at 10 µM | hit rate 1.4% among 360,000;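 active = inhibition of 50% or more, scaled per plate between neutral and stimulator controls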;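 note: 0% = DMSO wells given calcium and 100% = 1 mM EGTA wells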
tim10-1 inh: inhibits growth of tim10-1 mutant yeast | S. cerevisiae tim10-1 ts strain growth, BacTiter-Glo, 24 h | inhibition, % at 20 µM | hit rate 2.2% among 330,000 | AID 463190;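 active = inhibition of at least 40%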;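 note: mutant grown at 25 °C; 0% = DMSO wells with yeast and 100% = wells holding no yeast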
Mdm2 MdmX conf: human Mdm2/MdmX binding inhibition, confirmed. AID 489028. luminescent assay. shares compounds with Mdm2-MdmX inh. inhibition, % at 8 µM. hit rate 55% among 10,000; in the data active = inhibition above about 40%
FLuc counter: full-length luciferase inhibition in Mdm2/MdmX counter-screen. inhibition, % at 8 µM. hit rate 77% among 6,200. SaOS-2 full-length luciferase counterscreen, luminescence. shares compounds with Mdm2-MdmX inh;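 active = mean inhibition at 8 µM reaching about 37%, which flags the compound as non-specific, limit read from the data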;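 note: p53-null SaOS-2 cells with luciferase driven by a doxycycline-inducible promoter; compound on cells about two nights before reading with doxycycline added after day one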
Starred values were filed as active, the others as inactive.

Cn1cc(/C=C2/SC(=O)N(CC(=O)Nc3ccc4c(c3)OCO4)C2=O)c2ccccc21 was read as Mdm2-MdmX inh 64*, TIM10 inh -1, tim23-1 inh 24, MPTP inh 1, tim10-1 inh 19 and Mdm2 MdmX conf 21.
`Cc1nc2ccccn2c1-c1csc(Nc2ccc(C(=O)O)cc2)n1` gave Mdm2-MdmX inh 53*, TIM10 inh -1, tim23-1 inh -14, MPTP inh 0, tim10-1 inh 0, Mdm2 MdmX conf 54* and FLuc counter 63*.
For CC(C)c1cccc(O)c(=O)c1 the results were Mdm2-MdmX inh 86*, TIM10 inh 7, tim23-1 inh 14, MPTP inh 0, tim10-1 inh 27, Mdm2 MdmX conf 74* and FLuc counter 28.
CCCCNc1c(CC(C)C)nc2nc(C)cc(C)n12 was read as MPTP inh 2.
For CCOC(=O)C1=CCC(C(C)(C)C)N(S(=O)(=O)c2ccc(C)cc2)C1 (centres undefined) the results were MPTP inh -1.
CC1=NN(c2ccccc2)C(=O)/C1=C/C=C/c1ccccc1 was read as Mdm2-MdmX inh 65*, TIM10 inh 30, tim23-1 inh 48, MPTP inh 3, tim10-1 inh 23, Mdm2 MdmX conf 52* and FLuc counter 49*.
COc1cccc(CNc2ccc(C)c(Cl)c2)c1 was read as Mdm2-MdmX inh -25, TIM10 inh -6, tim23-1 inh 12, MPTP inh 2 and tim10-1 inh 8.
CC1CCN(C(=O)C2CCC(CNS(=O)(=O)c3ccc4c(c3)C(C)(C)C(=O)N4C)CC2)CC1 (centres undefined) was read as MPTP inh -3.
COc1ccc(CCn2c(C3CCCCC3)nc3c(c(=O)c4ccccc4n3C)c2=O)cc1 was read as Mdm2-MdmX inh 81*, TIM10 inh 34, tim23-1 inh 41, MPTP inh 29, tim10-1 inh 3, Mdm2 MdmX conf 50* and FLuc counter 45*.
Screening Cc1ccc(NC(=O)Cn2nnc(C(=O)NCCc3ccccc3)c2N)c(C)c1 returned Mdm2-MdmX inh 61*, TIM10 inh -28, tim23-1 inh -9, MPTP inh 0, tim10-1 inh -7 and Mdm2 MdmX conf 10.
`Cc1cc(C)n(CCNC(=O)[C@H]2O[C@@H](n3cnc4c(N)ncnc43)[C@H](O)[C@@H]2O)n1` gave MPTP inh -1.
Screening COc1cccc(-c2nnc(SC(C(=O)c3c[nH]c4ccccc34)c3ccccc3)n2C)c1 (centres undefined) returned Mdm2-MdmX inh 56*, TIM10 inh 19, tim23-1 inh 13, MPTP inh 3, tim10-1 inh 14 and Mdm2 MdmX conf 36.
Screening COc1ccc(NS(=O)(=O)c2ccc(N3CCOCC3)c(NC(=O)c3cccc(F)c3)c2)cc1 returned Mdm2-MdmX inh 16, TIM10 inh 6, tim23-1 inh 10, MPTP inh 18 and tim10-1 inh 2.
For Cn1nc(-c2ccc(Cl)cc2)c2cc(C(=O)NC3CC3)sc21 the results were Mdm2-MdmX inh 59*, TIM10 inh 6, tim23-1 inh 10, MPTP inh -1, tim10-1 inh 10 and Mdm2 MdmX conf 25.
COc1cccc(-c2cc(-c3cccnc3)nc(N)c2C#N)c1 was read as Mdm2-MdmX inh 59*, TIM10 inh 26, tim23-1 inh -4, MPTP inh 2, tim10-1 inh -2 and Mdm2 MdmX conf 12.
CC(C)(C)c1ccc(S(=O)(=O)NC(=O)C2(C)CCN2C(=O)Cc2ccc(-c3ccccc3)cc2)cc1 (centres undefined) was read as MPTP inh 3.
`COC(=O)C1=C(C)N(Cc2ccccc2)C(=NCCc2c[nH]c3ccccc23)N[C@H]1c1cccc(F)c1` gave Mdm2-MdmX inh 98*, TIM10 inh 4, tim23-1 inh 9, MPTP inh 0, tim10-1 inh 28, Mdm2 MdmX conf 51* and FLuc counter 56*.
Fc1cccc(CSc2ncnc3c2ncn3C2CCCCO2)c1 (centres undefined) was read as MPTP inh 0.
O=C(NC(Cc1ccccc1)C(=O)N1CCN(c2ccccc2O)CC1)c1ccccc1 (centres undefined) was read as Mdm2-MdmX inh 18, TIM10 inh -21, tim23-1 inh -11, MPTP inh -1 and tim10-1 inh -12.
For Cc1cc(-n2c(SCC(=O)NCc3cccs3)nc3n[nH]c(C)c3c2=N)ccc1Cl the results were Mdm2-MdmX inh 66*, TIM10 inh 7, tim23-1 inh -1, MPTP inh 3, tim10-1 inh 11 and Mdm2 MdmX conf 12.
Screening Cc1nn(-c2ccccc2)c2c1C(c1ccc([N+](=O)[O-])cc1)C(C#N)=C(N)O2 (centres undefined) returned Mdm2-MdmX inh 14, TIM10 inh -2, tim23-1 inh 12, MPTP inh 1 and tim10-1 inh 9.
Screening O=C(/C=C\Nc1ccc2c(c1)OCO2)c1ccccn1 returned Mdm2-MdmX inh 72*, TIM10 inh 8, tim23-1 inh 28, MPTP inh 2, tim10-1 inh -4, Mdm2 MdmX conf 65* and FLuc counter 39*.
For C=CCOc1c(Cl)cc(CNc2ccc(N(C)C)cc2)cc1OC the results were Mdm2-MdmX inh 60*, TIM10 inh -15, tim23-1 inh 1, MPTP inh -3, tim10-1 inh 23, Mdm2 MdmX conf 54* and FLuc counter 75*.
c1ccc(-c2noc(-c3ccc4ccccc4c3)n2)nc1 was read as Mdm2-MdmX inh 80*, TIM10 inh 18, tim23-1 inh 31, MPTP inh 1, tim10-1 inh 32, Mdm2 MdmX conf 83* and FLuc counter 27.
For CCOC(=O)C1CCCN(C(c2ccccn2)c2c(C)[nH]c3ccccc23)C1 (centres undefined) the results were Mdm2-MdmX inh 53*, TIM10 inh 5, tim23-1 inh 8, MPTP inh 0, tim10-1 inh 7 and Mdm2 MdmX conf 4.
`O=S1(=O)CC(N2CCCC2)CN1Cc1cn(Cc2cccc(Cl)c2)nn1` (centres undefined) gave MPTP inh 0.
Screening O=C(c1cc(C2CCCCN2S(=O)(=O)c2ccc(F)cc2F)on1)N1CCOCC1 (centres undefined) returned MPTP inh -1.
`COc1ccc2oc(=O)c(C(=O)Nc3ccccc3O)cc2c1` gave Mdm2-MdmX inh -241, TIM10 inh -3, tim23-1 inh -5, MPTP inh 2 and tim10-1 inh 11.
For COc1ccc(-c2nn(-c3ccccc3)cc2/C=N/Nc2ccc(S(N)(=O)=O)cc2[N+](=O)[O-])cc1OC the results were Mdm2-MdmX inh 65*, TIM10 inh 10, tim23-1 inh 12, MPTP inh 1, tim10-1 inh 16 and Mdm2 MdmX conf 18.
